Experimental data taken from paper PMC6919601, “Identification of Plasmodium dipeptidyl aminopeptidase allosteric inhibitors by high throughput screening” (PLoS ONE, 2019).
Screen size: about 110,000 compounds; about 230 (0.21%) showed an effect of 50% or more. Many of the other results were omitted from the sample, so strong results are more common in it than they were.

Biological target: DPAP1 (Plasmodium falciparum, UniProt Q8IIJ9)
Assay: primary screen, percent inhibition; read by cleavage of a fluorogenic dipeptide substrate; higher = more effect of the substance
Parameters: species or system P. falciparum D10 trophozoite lysates; single well
Procedure: HTS was performed in black 384-well plates. The first and last two columns of each plate contained our negative (DMSO) and positive (10 μM JCP410) controls, and the 20 central columns the test compounds at 10 μM. Compounds were first diluted 50-fold into assay buffer (50 mM sodium acetate, 5 mM MgCl2, 10 mM β-mercaptoethanol, and 0.1% CHAPS, pH 5.5) from a 10 mM DMSO stock plates. One microliter of this 200 μM intermediate stock plate was dispensed into the assay plate. […] After 30 min, the reaction was quenched with 20 μL of 0.5 M acetic acid, and the fluorescent intensity measured at 523 nm (λex = 492 nm) using an Analyst HT multimode plate reader (Molecular Devices).
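Note: 30 min substrate incubation versus DMSO and 10 µM JCP410 controls.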

DPAP1, sequence (Q8IIJ9 whole entry, looked up): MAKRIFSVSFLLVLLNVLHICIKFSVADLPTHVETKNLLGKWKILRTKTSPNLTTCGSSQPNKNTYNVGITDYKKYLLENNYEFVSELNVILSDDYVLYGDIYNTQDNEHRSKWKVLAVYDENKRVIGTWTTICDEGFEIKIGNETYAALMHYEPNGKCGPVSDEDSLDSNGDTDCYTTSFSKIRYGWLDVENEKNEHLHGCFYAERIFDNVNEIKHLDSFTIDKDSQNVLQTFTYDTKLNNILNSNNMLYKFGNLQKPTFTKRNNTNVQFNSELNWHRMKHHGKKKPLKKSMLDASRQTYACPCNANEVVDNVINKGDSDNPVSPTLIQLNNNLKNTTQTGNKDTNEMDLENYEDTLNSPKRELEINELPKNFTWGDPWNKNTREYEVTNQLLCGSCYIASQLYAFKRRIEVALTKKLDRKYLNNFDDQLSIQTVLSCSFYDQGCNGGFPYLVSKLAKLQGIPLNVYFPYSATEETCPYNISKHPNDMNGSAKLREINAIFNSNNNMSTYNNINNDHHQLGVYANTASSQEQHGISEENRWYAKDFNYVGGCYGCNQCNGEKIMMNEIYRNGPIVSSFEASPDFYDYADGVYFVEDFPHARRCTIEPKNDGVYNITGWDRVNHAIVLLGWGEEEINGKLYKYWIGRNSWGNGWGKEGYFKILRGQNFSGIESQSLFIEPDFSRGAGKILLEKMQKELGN

| Structure (SMILES) | % Inhibition @ 10 uM [%] |
| --- | --- |
| Cc1sc2s[n+](CCCS(=O)(=O)O)c(C)c2c1C | -1.33 |
| N#CC1=C2SCN(Cc3ccco3)CN2C(=O)CC1c1cccc2ccccc12 (centres unmarked) | 45.5 |
| Cc1nc2c(c(C)c1CCC(=O)N1CCC(C)CC1)c(=O)n(C)c(=O)n2C | -3.1 |
| Cn1c2ccc(F)cc2c2nnc(S)nc21 | 74 |
| CCCNc1nc(-c2ccc(C)cc2)cs1 | 3.33 |
| CCOc1cc(C2c3c(-c4ccccc4O)n[nH]c3C(=O)N2Cc2ccco2)ccc1O (centres unmarked) | 52.6 |
| Cc1ccsc1C1C(C#N)=C(N)SC(N)=C1C#N | 27.5 |
| Cc1ccc(-c2nc(CSCC(=O)Nc3cc(C)on3)c(C)o2)cc1 | -2.14 |
| Cc1sc2ncn(CC(=O)NC3CCCC(C)C3C)c(=O)c2c1S(=O)(=O)N1CCC(C)CC1 (centres unmarked) | -4.67 |
| CC1(C)CC2=NCC(=O)NC2=C(O)C1 | 59.8 |
| COc1ccc(CNC(=O)c2cc3c(O)nc4ccc(C)cc4c3s2)cc1 | 1.72 |
| COc1ccc(C(=O)Sc2nc(C)cc(C)n2)cc1 | 54.6 |
| COc1ccccc1-c1c(C)c(CC(C)C)nc(N)c1C#N | 0.5 |
| Cc1nc2c(c(C)c1CCC(=O)N1CCN(C3CCCCC3)CC1)c(=O)n(C)c(=O)n2C | 52.7 |
| CP(=O)(O)c1nc2ccccc2s1 | -2.44 |
| O=C(c1ccccn1)c1conc1C(=O)c1ccc(Br)cc1 | 3.72 |
| COc1ccc2nc(Cl)c(C3CC(c4ccc(Cl)cc4)=NN3C(C)=O)cc2c1 (centres unmarked) | 4.18 |
| CN(C)CC1CSCCC1(O)c1cccc(O)c1 (centres unmarked) | -15.4 |
| O=C1c2cccnc2C(=O)N1c1ccccc1-c1ccccc1 | -2.29 |
| COC(=O)Nc1ccc(S(=O)(=O)N2CCN(c3ccccc3OC)CC2)cc1 | -5.13 |
| CCOc1ccc(OCC)c(C2C(C#N)=C(N)SC(N)=C2C#N)c1 | 23.2 |
| CCCNS(=O)(=O)c1cc(-c2cc(C)no2)ccc1OC | -8.89 |
| Cc1onc(-c2ccccc2Cl)c1C(=O)NCc1ccc2c(c1)OCO2 | -6.92 |
| O=C(CSC1CC(=O)N(c2cccc(Cl)c2)C1=O)Nc1ccc(F)cc1 (centres unmarked) | 2.13 |
| Nn1c(S)nnc1-c1ccccc1 | 1.63 |
| Cc1c(C(=O)Nc2nc3c(s2)CCCC3)oc2ccccc12 | -2.85 |

| Structure (SMILES) | % Inhibition @ 10 uM [%] |
| --- | --- |
| O=C(NCc1ccccc1Br)C1CCCN(c2nnc(N3CCCC3=O)s2)C1 (centres unmarked) | -4.68 |
| CCOC(=O)c1c(-c2ccc(F)cc2)csc1NC(=O)c1c(-c2ccccc2)noc1C | 0.64 |
| Cn1c(=O)c2c(nc(CN3CCc4ccccc4C3)n2CCCc2ccccc2)n(C)c1=O | 59.1 |
| CCC1(C)CC(=O)c2c(ccc3oc(C(=O)NCc4ccco4)c(C)c23)O1 (centres unmarked) | -2.17 |
| CCN1CCN(C(=O)CS(=O)(=O)Cc2nc(-c3ccc(C)cc3)oc2C)CC1 | -3.7 |
| COc1ccccc1CNC(=O)c1noc2c1CSc1ccccc1-2 | 62.7 |
| CC(=O)N/C(=C\c1ccccc1)C(=O)Nc1ccc(Cl)cc1 | -6.99 |
| OC(c1ccccc1)c1nc2ccccc2[nH]1 (centres unmarked) | 3.87 |
| CCCOc1ccc(CN(C(=O)c2nc(SC)ncc2Cl)C2CCS(=O)(=O)C2)cc1 (centres unmarked) | -4.64 |
| Cc1cccc(N2C(=O)C3C4c5ccccc5C(C)(c5ccccc54)C3C2=O)c1 (centres unmarked) | 2.6 |
| Cc1cc(C)c2oc(C(=O)Nc3nnc(C(C)C)s3)cc(=O)c2c1 | 53.6 |
| CCc1c(C#N)c(S)nc(C)c1C(=O)Nc1ccccc1 | 55 |
| COc1ccc(-n2cc(-c3ccc(C)cc3)nc2SCC(=O)NCC2CCCO2)cc1 (centres unmarked) | 4.33 |
| Cc1nc(S)c(C#N)c(C)c1C(=O)Nc1ccccc1 | 2.01 |
| Cc1cc(C)c(S(=O)(=O)N2CCN(c3ccc(F)cc3)CC2)c(C)c1 | -6.86 |
| CN1CCN(C(=O)c2ccc(-c3ccccc3)cc2)CC1 | 2.6 |
| Cc1cc(C(F)(F)F)nn1CC(=O)Nc1sc2c(c1C#N)CCCCC2 | 2.76 |
| COCCCNC(=O)c1noc2c1COc1ccccc1-2 | 84.2 |
| CCC(=O)Nc1ccc(Oc2ccc(NC(=O)CC)c(NC(=O)CC)c2)cc1 | 8.21 |
| CCOc1ccc(C2C(C#N)=C(N)SC(N)=C2C#N)cc1OC | 57.7 |
| O=C(c1nc2ccccc2s1)c1conc1C(=O)c1cccs1 | 4.03 |
| COCCNC(=O)c1sc2ncn(CC(=O)N3CCC(C)CC3)c(=O)c2c1C | -2.17 |
| CC1=C(C)CC(C(=O)NCc2ccc(F)cc2)C(C(=O)O)C1 (centres unmarked) | 8.6 |
| N#CC1=C2SCN(Cc3cccnc3)CN2C(=O)CC1c1ccc(F)cc1 (centres unmarked) | 55.3 |
| Cc1ccc(S(=O)(=O)N2CCCC2)cc1S(=O)(=O)N1CCCC1 | 1.52 |
| Cc1ccc(C)c(-n2c(CNC(=O)c3cccc(F)c3)nnc2SCC(=O)Nc2nccs2)c1 | 73.7 |

| Structure (SMILES) | % Inhibition @ 10 uM [%] |
| --- | --- |
| O=C(c1ccco1)N1CCN(C2CCC(c3ccccc3)CC2)CC1 (centres unmarked) | -0.274 |
| COC(=O)c1ccc(Oc2nc(C)cc(N)n2)cc1 | -2.87 |
| Cn1c(=O)c2c(nc(CN3CCc4ccccc4C3)n2CCc2ccccc2)n(C)c1=O | 2 |
| CC1CCc2c(sc(NC(=O)C(C)Oc3cccc(Cl)c3)c2C(N)=O)C1 (centres unmarked) | 2.45 |
| Cc1cc2nc(O)c(O)nc2cc1S(=O)(=O)N1CCN(CCOc2ccc(Cl)cc2)CC1 | 52.3 |
| CCc1nnc(NC(=O)CSc2nc(-c3cccs3)cc(C(F)(F)F)c2C#N)s1 | 9.42 |
| CCCCC(=O)Nc1c(-c2ccccc2)nc2ccccn12 | -3.19 |
| N#CC1=C(N)Oc2[nH]nc(-c3ccncc3)c2C1c1ccncc1 (centres unmarked) | 3.92 |
| COc1cccc(C2=NS(=O)(=O)N(C)C(C(=O)N3CCCC3)=C2)c1 | 3.92 |
| CCc1nn(-c2cc(Oc3ccc(C)cc3)ncn2)c(N)c1C(N)=O | 60.5 |
| Cc1ccc(CNC(=O)c2nn(C)c3c2CSc2ccccc2-3)cc1 | 51.6 |
| CN(Cc1cnn(-c2ccccc2)c1)S(=O)(=O)c1ccc(-c2cc(C(F)(F)F)no2)s1 | 1.05 |
| CCc1c(C#N)c(S)nc2c1CCC2 | 88.7 |
| COc1cc(C2C(C#N)=C(N)OC3=C2C(=O)CCC3)ccc1OCC(=O)Nc1ccc(C)cc1C (centres unmarked) | 0.851 |
| Cn1nc(C(=O)NCc2ccc3c(c2)OCO3)c2c1-c1ccccc1SC2 | 86.5 |
| CCOc1ccc(C(=O)N(Cc2nc(-c3ccc(Cl)cc3)no2)C(C)C)cc1 | -1.84 |
| CCCCCCc1c(O)nc(S)nc1O | 22.8 |
| N#CC1=C2SCC(O)(c3ccccc3)N2C(=O)CC1c1cccs1 (centres unmarked) | -4.74 |
| COc1ccc2nc3sc(C(=O)N4CCC5(CC4)OCCO5)cc3cc2c1 | -4.16 |
| Cc1ccc(C2C(C#N)=C(N)SC(N)=C2C#N)c(C)c1 | 27.4 |
| CCCNC(=O)c1cc2ncc(Br)cn2n1 | 1.04 |
| CC1C(C#N)=C(SCc2ccccc2)N=C2CC(C)(C)CC(O)=C21 (centres unmarked) | 55.4 |
| Cc1c(CC(C)C)nc(N)c(C#N)c1-c1ccccc1 | 99.3 |
| Cc1cc(/C=C2/C(=N)N3C(=NC2=O)SN=C3S(=O)(=O)C(C)C)c(C)n1Cc1ccccc1 | -7.21 |
| Cc1nc2c(c(C)c1CCC(=O)N1CCC(N3CCCCC3)CC1)c(=O)n(C)c(=O)n2C | -6.91 |
| CCc1ccc(C2c3c(oc4ccccc4c3=O)C(=O)N2c2nc(C)c(C(=O)OC)s2)cc1 (centres unmarked) | -1.86 |

| Structure (SMILES) | % Inhibition @ 10 uM [%] |
| --- | --- |
| CCc1nn(CCCC(=O)NC2CCCCC2C)c(=O)c2cc3occc3n12 (centres unmarked) | -0.281 |
| O=C(c1ccccn1)c1conc1C(=O)c1cccs1 | 1.82 |
| COc1ccccc1CNC(=O)c1c2c(nn1C)-c1ccccc1SC2 | 8.62 |
| COCCn1c(=N)c(C(=O)NCC2CCCO2)cc2c(=O)n3cc(C)ccc3nc21 (centres unmarked) | 94.3 |
| COCc1c(C#N)c(S)nc(C)c1[N+](=O)[O-] | 30.8 |
| CCC1CCc2c(sc(N)c2C#N)C1 (centres unmarked) | 11.8 |
| Cc1ccc(C)n1-c1nnc(N2CCC(C(=O)NCCc3ccc(Cl)cc3)CC2)s1 | -4.04 |
| Cc1nnc2c(NCc3ccccc3)nc3ccc(C(=O)c4ccccc4)cc3n12 | 0.454 |
| O=C(Cn1ncc2c3ccccc3nc-2c1O)N1CCC(c2ccccc2)C1 (centres unmarked) | 2.36 |
| O=C1N=C(N2CCN(Cc3ccccc3)CC2)S/C1=C\c1cccc(O)c1 | 51 |
| O=C(c1ccccc1)c1conc1C(=O)c1ccc(Br)cc1 | 4.52 |
| CCOC(=O)/C=C(\C)N1N=C2c3cc(OC)ccc3CCC2C1c1ccc(OC)cc1 (centres unmarked) | -4.49 |
| CCc1nn(-c2cc(Oc3ccccc3)ncn2)c(N)c1C(N)=O | 0.686 |
| CCc1nnc(NC(=O)CSc2nc(C(F)(F)F)cc(C)c2C#N)s1 | 59.2 |
| CCOC(=O)C1=C(CN2CCN(C(=O)OCC)CC2)NC(=O)NC1c1cccs1 (centres unmarked) | -3.36 |
| CC(C)c1ccc(C2C(C#N)=C(N)SC(N)=C2C#N)cc1 | 46.7 |
| O=C(CCC1CCCCC1)NC1(C(F)(F)F)NC(=O)N(Cc2ccccc2)C1=O (centres unmarked) | -3.33 |
| CSc1nc2n(n1)C(c1ccc(F)c(Br)c1)C1=C(O)CC(C)(C)CC1=N2 (centres unmarked) | -1.62 |
| CCc1nc(N)c(C#N)c(-c2ccc(Br)s2)c1C | -3.13 |
| COc1cc(C)c2c(=O)c(Oc3ccccc3)c(C(F)(F)F)oc2c1 | -5.69 |
| N#CC1=C2SCN(Cc3ccco3)CN2C(=O)CC1c1cccs1 (centres unmarked) | 47.7 |
| COc1ccc(CC(=O)Nc2sc3c(c2C(N)=O)CCCC3)cc1 | 2.13 |
| CN(C)c1ccc(-c2c(C#N)c(S)nc3c2C(=O)CC(C)(C)C3)cc1 | -2.81 |
| O=C(/C=C/c1ccco1)N(Cc1cccc(F)c1)C1CCS(=O)(=O)C1 (centres unmarked) | -1.35 |
| Cc1cccc(C)c1-n1c(C)cc(/C=C2\C(=N)N3N=C(S(C)(=O)=O)SC3=NC2=O)c1C | 5.1 |
| Cn1c2ccccc2c2cnn(CC(=O)N3CCN(c4ccccn4)CC3)c(=O)c21 | 4.53 |
